Source: PubChem BioAssay (NCI)
Compounds without any hit were thinned out: in the full panel of roughly 83,000, 20% have a hit.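 Testing used 96-well plates and a 48-hour single-concentration exposure. Example: -40 means 40% of the starting cells died.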 Activity calls are given as the source filed them. How the source made its calls: active means growth percent below 10; inactive means the rest.

What was measured:
Assay in all cases: NCI-60 one-dose screen, 48 h (100 = growth as untreated, 0 = no growth, -100 = all killed)
Details in all cases: 10 µM unless noted
HCT-15 colon = system: HCT-15 colon
HT29 colon = system: HT29 colon
SNB-75 CNS = system: SNB-75 CNS
SNB-19 CNS = system: SNB-19 CNS
U251 CNS = system: U251 CNS
PC-3 prostate = system: PC-3 prostate
SK-MEL-5 melanoma = system: SK-MEL-5 melanoma
UACC-62 melanoma = system: UACC-62 melanoma
LOX IMVI melanoma = system: LOX IMVI melanoma
SK-MEL-28 melanoma = system: SK-MEL-28 melanoma

Measured: growth

CCCCCCC1(C)NCCO1 (stereo not given)
inactive: HCT-15 colon 103% | HT29 colon 106% | SNB-75 CNS 97% | SNB-19 CNS 94.9% | U251 CNS 92.4% | PC-3 prostate 94% | SK-MEL-5 melanoma 112% | UACC-62 melanoma 86.7% | LOX IMVI melanoma 103% | SK-MEL-28 melanoma 110%

COCCn1c(-c2csc(-c3cn(C)c4ccc(OC)cc34)n2)cc2cccnc21
inactive: SNB-75 CNS 72.4% | SNB-19 CNS 85.3% | U251 CNS 48.4% | PC-3 prostate 19.2% | SK-MEL-5 melanoma 65.2% | UACC-62 melanoma 82.1% | SK-MEL-28 melanoma 85.1%
active: HCT-15 colon 7.45% | HT29 colon 5% | LOX IMVI melanoma -22.6%

O=CC1(C2(C=O)c3ccccc3-c3ccccc32)c2ccccc2-c2ccccc21
active: HCT-15 colon -36.4% | HT29 colon -53.9% | SNB-75 CNS -79.2% | SNB-19 CNS -83% | U251 CNS -63% | PC-3 prostate -64.5% | SK-MEL-5 melanoma -83.7% | UACC-62 melanoma -61.5% | LOX IMVI melanoma -61% | SK-MEL-28 melanoma -38.2%

O=C(Nc1nn(-c2ccc(Cl)cc2Cl)nc1-c1ccccc1)c1ccccc1
inactive: HCT-15 colon 97.1% | HT29 colon 94.1% | SNB-75 CNS 85.7% | SNB-19 CNS 105% | U251 CNS 93.6% | PC-3 prostate 84.3% | SK-MEL-5 melanoma 110% | UACC-62 melanoma 84.9% | LOX IMVI melanoma 82.5% | SK-MEL-28 melanoma 104%

O=C1CNC(c2ccccc2)C(c2ccccc2)N1 (stereo not given)
inactive: HCT-15 colon 104% | HT29 colon 85.2% | SNB-75 CNS 75.8% | SNB-19 CNS 100% | U251 CNS 97.5% | PC-3 prostate 81.6% | SK-MEL-5 melanoma 104% | UACC-62 melanoma 96.6% | LOX IMVI melanoma 92.1% | SK-MEL-28 melanoma 171%

C#Cc1cccc(Nc2ncnc3ccc(-c4cncc(NS(C)(=O)=O)c4)cc23)c1
inactive: HCT-15 colon 55.9% | HT29 colon 20.7% | SNB-75 CNS 30.6% | SNB-19 CNS 35.2% | PC-3 prostate 26.8% | UACC-62 melanoma 33.4% | SK-MEL-28 melanoma 41.4%
active: U251 CNS 4.32% | SK-MEL-5 melanoma -75.7% | LOX IMVI melanoma 7.21%

O=C(Nn1c2c(sc1=NCc1ccccc1)C(=O)c1ccccc1C2=O)c1cc2ccc1CCc1ccc(cc1)CC2
inactive: HCT-15 colon 55.3% | HT29 colon 99.6% | SNB-75 CNS 33.9% | SNB-19 CNS 74.1% | U251 CNS 70.7% | PC-3 prostate 57.8% | SK-MEL-5 melanoma 51.3% | UACC-62 melanoma 66.4% | LOX IMVI melanoma 35.7% | SK-MEL-28 melanoma 91.4%

C=C1C(=O)O[C@H]2[C@H]1CC/C(COC(=O)N[C@H]1C[C@H](O[C@H]3C[C@](O)(C(=O)CO)Cc4c(O)c5c(c(O)c43)C(=O)c3c(OC)cccc3C5=O)O[C@@H](C)[C@H]1O)=C\CC[C@@]1(C)O[C@@H]21
active: LOX IMVI melanoma 0.614% | SK-MEL-28 melanoma 9.44%
inactive: HCT-15 colon 99.2% | HT29 colon 25.2% | SNB-75 CNS 56.4% | SNB-19 CNS 68.4% | U251 CNS 45.3% | PC-3 prostate 78% | SK-MEL-5 melanoma 68.3% | UACC-62 melanoma 34.6%

C=CCn1cc(-c2nc3ccccc3s2)c2cc(-c3ccc4c5c(cccc35)C(=O)N(N)C4=O)ccc21
inactive: HCT-15 colon 98% | HT29 colon 105% | SNB-75 CNS 85.1% | SNB-19 CNS 97.2% | U251 CNS 104% | PC-3 prostate 88.2% | SK-MEL-5 melanoma 96.5% | UACC-62 melanoma 86.9% | LOX IMVI melanoma 95.9% | SK-MEL-28 melanoma 109%

Cc1nnc(-n2c(O)cc(=O)n(-c3ccccc3)c2=S)nc1/C=C/c1ccc(N(C)C)cc1
inactive: HCT-15 colon 28.9% | HT29 colon 24.3% | SNB-75 CNS 17.3% | SNB-19 CNS 59.8% | U251 CNS 53.7% | PC-3 prostate 67.1% | SK-MEL-5 melanoma 60.6% | UACC-62 melanoma 11.7% | LOX IMVI melanoma 18.8% | SK-MEL-28 melanoma 58.6%

Cc1ccc(-c2nn(-c3ccccc3)cc2C=C2C(=O)ON=C2C(C)C)cc1
inactive: HCT-15 colon 63% | HT29 colon 44.5% | SNB-75 CNS 70.3% | SNB-19 CNS 78.4% | U251 CNS 52.4% | PC-3 prostate 63.5% | SK-MEL-5 melanoma 87.1% | UACC-62 melanoma 75.8% | SK-MEL-28 melanoma 88.7%
active: LOX IMVI melanoma 2%

CCCNC(=O)Oc1ccc(/C(=C(/C)Cc2ccc(OC)cc2)c2ccc(OCCCN(C)C)cc2)cc1
inactive: HCT-15 colon 70.3% | HT29 colon 25.7% | SNB-75 CNS 80.8% | SNB-19 CNS 88.8% | U251 CNS 63.5% | PC-3 prostate 74.4% | SK-MEL-5 melanoma 86.9% | UACC-62 melanoma 102% | LOX IMVI melanoma 73.4% | SK-MEL-28 melanoma 94.1%

CC(C)OC(=O)c1ccc2[nH]c(O)c(C(=Nc3ccc(N(C)C(=O)CN4CCN(C)CC4)cc3)c3ccccc3)c2c1
active: HCT-15 colon -14.4% | HT29 colon -48.1% | SNB-75 CNS -98.1% | SNB-19 CNS 1.52% | U251 CNS -90.5% | PC-3 prostate 9.18% | SK-MEL-5 melanoma -95.4% | UACC-62 melanoma -44.1% | LOX IMVI melanoma -96.7% | SK-MEL-28 melanoma -54.4%

CCOC(=O)CSc1ncnc2c1c(-c1ccccc1)c(-c1ccccc1)n2-c1ccc(C)cc1
inactive: HCT-15 colon 106% | HT29 colon 63.9% | SNB-75 CNS 87.8% | SNB-19 CNS 63.4% | U251 CNS 49.1% | PC-3 prostate 51.9% | SK-MEL-5 melanoma 44.9% | UACC-62 melanoma 57.1% | LOX IMVI melanoma 78.4% | SK-MEL-28 melanoma 87.6%

COc1ccc(/C=N/C2=C(C#N)C(c3cccc(Cl)c3)c3c(ccc4ccccc34)O2)cc1 (stereo not given)
active: SNB-75 CNS -30.1%
inactive: HCT-15 colon 16.7% | HT29 colon 10.3% | SNB-19 CNS 26.8% | U251 CNS 25.6% | PC-3 prostate 23.8% | SK-MEL-5 melanoma 31.3% | UACC-62 melanoma 36.3% | LOX IMVI melanoma 26.7% | SK-MEL-28 melanoma 70.1%

Cc1cc(=O)[nH]c2c(C#N)cnn12
inactive: HCT-15 colon 107% | HT29 colon 104% | SNB-75 CNS 100% | SNB-19 CNS 98.1% | U251 CNS 102% | PC-3 prostate 107% | SK-MEL-5 melanoma 99.4% | UACC-62 melanoma 90.7% | LOX IMVI melanoma 101% | SK-MEL-28 melanoma 105%

O=[N+]([O-])C1C(c2ccccc2)C12c1ccccc1-c1ccccc12 (stereo not given)
active: HT29 colon -13.4% | U251 CNS -15.2% | SK-MEL-5 melanoma -16.5% | LOX IMVI melanoma -44.4%
inactive: HCT-15 colon 17.5% | SNB-75 CNS 29% | SNB-19 CNS 43.3% | PC-3 prostate 12.2% | UACC-62 melanoma 17.8% | SK-MEL-28 melanoma 49.2%

c1ccc(CNc2c3ccccc3nc3ccccc23)cc1
inactive: HCT-15 colon 24.6% | HT29 colon 19% | SNB-75 CNS 64.4% | SNB-19 CNS 39.4% | U251 CNS 38.5% | PC-3 prostate 37.2% | SK-MEL-5 melanoma 63.1% | UACC-62 melanoma 61% | LOX IMVI melanoma 19.8% | SK-MEL-28 melanoma 85.5%

C1=CN2CC(c3ccccc3)=NNC2c2ccccc21 (stereo not given)
inactive: HCT-15 colon 96.6% | HT29 colon 99.4% | SNB-75 CNS 37.5% | SNB-19 CNS 105% | U251 CNS 103% | PC-3 prostate 81.9% | SK-MEL-5 melanoma 92.8% | UACC-62 melanoma 75.5% | LOX IMVI melanoma 92.8% | SK-MEL-28 melanoma 126%

C=C1C(=O)O[C@H]2[C@H]1CC/C(COC(=O)CCSCCC(=O)OC/C1=C/CC[C@@]3(C)O[C@H]3[C@H]3OC(=O)C(=C)[C@@H]3CC1)=C\CC[C@@]1(C)O[C@@H]21
inactive: SNB-75 CNS 48.6% | SNB-19 CNS 55% | SK-MEL-5 melanoma 54.3%
active: HCT-15 colon -6.34% | HT29 colon -9.93% | U251 CNS 6.76% | PC-3 prostate -14.5% | UACC-62 melanoma -67% | LOX IMVI melanoma -79.3% | SK-MEL-28 melanoma -35.6%
